Here are results for 40 sequences from publication PMC7862700, “An all-to-all approach to the identification of sequence-specific readers for epigenetic DNA modifications on cytosine”.

The target of the first assay is T1, GABPA (Homo sapiens, UniProt Q06546 1-454).
T1 sequence: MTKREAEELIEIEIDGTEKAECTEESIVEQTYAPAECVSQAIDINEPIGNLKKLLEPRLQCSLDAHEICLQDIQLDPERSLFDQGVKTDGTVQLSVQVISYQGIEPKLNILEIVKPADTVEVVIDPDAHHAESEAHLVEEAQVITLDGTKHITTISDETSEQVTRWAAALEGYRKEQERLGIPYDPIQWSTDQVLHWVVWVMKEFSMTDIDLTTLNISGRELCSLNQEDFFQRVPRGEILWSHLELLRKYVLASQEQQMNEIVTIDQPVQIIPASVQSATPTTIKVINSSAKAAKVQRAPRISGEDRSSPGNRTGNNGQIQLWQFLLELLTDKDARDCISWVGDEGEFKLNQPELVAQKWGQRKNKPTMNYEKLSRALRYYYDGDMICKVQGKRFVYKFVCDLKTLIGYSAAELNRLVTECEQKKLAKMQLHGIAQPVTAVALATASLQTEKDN
The assay can be described thus: DAPPL (digital affinity profiling via proximity ligation, sequencing); 10 mM Tris-HCl pH 7.5, 50 mM NaCl, 1 mM DTT, 4% glycerol, room temperature, 30 min; GST-TFs on glutathione beads, 16-mer random dsDNA library, 0.1% formaldehyde crosslink after washing; high values mean tight binding. To be noted: protein: recombinant; tags: N-terminal GST; dsDNA, one strand shown. Summed up:
(§1)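 Pools were built from human transcription factors expressed in yeast as GST fusions, captured on glutathione beads and DNA-barcoded, along with a tag-only sample. Incubation with 200 nmole of a 16-mer random double-stranded DNA library lasted 30 min at room temperature in Tris/NaCl/DTT/glycerol buffer, and was followed by washing, 0.1% formaldehyde crosslinking, proximity ligation, PCR amplification and Illumina NextSeq500 sequencing. Binding signal is the quotient of each hexamer's read frequency for a factor and its frequency for the tag-only sample.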
As for TGCTTT, the binding signal is 1.12 fold enrichment (6-mer frequency, TF over GST control).
The same measure, in the same setting: in the case of CTAGAT it was 1.23 fold enrichment (6-mer frequency, TF over GST control); in that of CTCTAC, 1.56 fold enrichment (6-mer frequency, TF over GST control); in that of CTTGCT, 1.38 fold enrichment (6-mer frequency, TF over GST control).
Still for that read-out and setting: in the case of TCGATT it was 1.13 fold enrichment (6-mer frequency, TF over GST control); in that of GAAAAT, 1.16 fold enrichment (6-mer frequency, TF over GST control); in that of TCCTTG, 1.25 fold enrichment (6-mer frequency, TF over GST control).
CCTAGC: the binding signal was 1.31 fold enrichment (6-mer frequency, TF over GST control).
Same read-out and setting: in the case of AGCTTC it was 1.71 fold enrichment (6-mer frequency, TF over GST control); in that of CGTACT, 1.19 fold enrichment (6-mer frequency, TF over GST control).
Still for that read-out and setting: the value for TCTGGC was 1.29 fold enrichment (6-mer frequency, TF over GST control); that for TCAAAC was 1.26 fold enrichment (6-mer frequency, TF over GST control).
On the same count and under the same terms, in the case of TTTCGA it was 1.51 fold enrichment (6-mer frequency, TF over GST control); in that of GTATCT, 1.17 fold enrichment (6-mer frequency, TF over GST control).
For the sequence TTTCAT, the binding signal is 1.22 fold enrichment (6-mer frequency, TF over GST control).
Same read-out and setting: in the case of TATGTA it was 1.29 fold enrichment (6-mer frequency, TF over GST control); in that of CGCCCT, 1.37 fold enrichment (6-mer frequency, TF over GST control).
Same read-out and setting: in the case of TTTGAT it was 1.26 fold enrichment (6-mer frequency, TF over GST control); in that of TATGGC, 1.26 fold enrichment (6-mer frequency, TF over GST control); in that of TATCAT, 1.3 fold enrichment (6-mer frequency, TF over GST control).
Same read-out and setting: in the case of CTTCAC it was 1.38 fold enrichment (6-mer frequency, TF over GST control).
Take CTACCT: the binding signal was 1.35 fold enrichment (6-mer frequency, TF over GST control).
Turning to ATGAAC, the binding signal is 1.27 fold enrichment (6-mer frequency, TF over GST control).
Still for that read-out and setting: the value for GATGAT was 1.35 fold enrichment (6-mer frequency, TF over GST control); that for ATAGTA was 1.19 fold enrichment (6-mer frequency, TF over GST control).
The same measure, in the same setting: the value for TCATCT was 1.27 fold enrichment (6-mer frequency, TF over GST control); that for ATACAG was 1.29 fold enrichment (6-mer frequency, TF over GST control); that for AAAATA was 1.18 fold enrichment (6-mer frequency, TF over GST control).
Still for that read-out and setting: the value for AACTAA was 1.38 fold enrichment (6-mer frequency, TF over GST control); that for GCGCTT was 1.32 fold enrichment (6-mer frequency, TF over GST control); that for GCCTTA was 1.26 fold enrichment (6-mer frequency, TF over GST control).
As to AAATGA, the binding signal was 1.26 fold enrichment (6-mer frequency, TF over GST control).
Same read-out and setting: in the case of TACGCT it was 1.4 fold enrichment (6-mer frequency, TF over GST control).
For TCCGCT, the binding signal was 2.06 fold enrichment (6-mer frequency, TF over GST control).
Same read-out and setting: in the case of CCTCCA it was 1.23 fold enrichment (6-mer frequency, TF over GST control); in that of TCCTAG, 1.24 fold enrichment (6-mer frequency, TF over GST control).
The same measure, in the same setting: in the case of TCTTTA it was 1.33 fold enrichment (6-mer frequency, TF over GST control); in that of ATGTTT, 1.36 fold enrichment (6-mer frequency, TF over GST control); in that of GAACTA, 1.34 fold enrichment (6-mer frequency, TF over GST control).
For the sequence CTCAAC, the binding signal is 1.33 fold enrichment (6-mer frequency, TF over GST control).

For a further assay, the target named is T2, ERG (Homo sapiens, UniProt P11308 1-479).
T2 sequence: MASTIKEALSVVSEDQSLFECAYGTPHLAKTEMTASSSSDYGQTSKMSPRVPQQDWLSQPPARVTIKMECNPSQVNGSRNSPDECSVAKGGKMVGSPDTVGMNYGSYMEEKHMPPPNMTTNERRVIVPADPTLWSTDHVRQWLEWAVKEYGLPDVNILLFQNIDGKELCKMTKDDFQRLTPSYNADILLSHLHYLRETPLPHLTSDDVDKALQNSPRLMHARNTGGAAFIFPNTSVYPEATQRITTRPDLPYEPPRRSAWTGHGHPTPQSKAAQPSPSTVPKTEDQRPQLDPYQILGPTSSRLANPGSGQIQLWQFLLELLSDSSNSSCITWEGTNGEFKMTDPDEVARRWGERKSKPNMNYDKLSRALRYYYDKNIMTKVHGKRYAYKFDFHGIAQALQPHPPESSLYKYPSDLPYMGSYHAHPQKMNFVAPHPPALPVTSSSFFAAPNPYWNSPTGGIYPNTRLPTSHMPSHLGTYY
The assay is described as above. To be noted: protein: recombinant; tags: N-terminal GST; dsDNA, one strand shown. Summed up: as §1
Take TGCTTT: the binding signal was 1.02 fold enrichment (6-mer frequency, TF over GST control).
Still for that read-out and setting: in the case of CTAGAT it was 1.12 fold enrichment (6-mer frequency, TF over GST control).
The same measure, in the same setting: the value for CTCTAC was 1.6 fold enrichment (6-mer frequency, TF over GST control); that for CTTGCT was 1.21 fold enrichment (6-mer frequency, TF over GST control).
As to TCGATT, the binding signal is 1.12 fold enrichment (6-mer frequency, TF over GST control).
On the same count and under the same terms, in the case of GAAAAT it was 1.07 fold enrichment (6-mer frequency, TF over GST control); in that of TCCTTG, 1.35 fold enrichment (6-mer frequency, TF over GST control); in that of CCTAGC, 1.14 fold enrichment (6-mer frequency, TF over GST control).
On the same count and under the same terms, the value for AGCTTC was 1.83 fold enrichment (6-mer frequency, TF over GST control); that for CGTACT was 1.16 fold enrichment (6-mer frequency, TF over GST control); that for TCTGGC was 1.27 fold enrichment (6-mer frequency, TF over GST control).
Still for that read-out and setting: the value for TCAAAC was 1.26 fold enrichment (6-mer frequency, TF over GST control); that for TTTCGA was 1.37 fold enrichment (6-mer frequency, TF over GST control); that for GTATCT was 1.14 fold enrichment (6-mer frequency, TF over GST control).
TTTCAT: the binding signal is 1.15 fold enrichment (6-mer frequency, TF over GST control).
As to TATGTA, the binding signal is 1.2 fold enrichment (6-mer frequency, TF over GST control).
The same measure, in the same setting: the value for CGCCCT was 1.31 fold enrichment (6-mer frequency, TF over GST control).
On the same count and under the same terms, the value for TTTGAT was 1.3 fold enrichment (6-mer frequency, TF over GST control).
The same measure, in the same setting: in the case of TATGGC it was 1.27 fold enrichment (6-mer frequency, TF over GST control); in that of TATCAT, 1.13 fold enrichment (6-mer frequency, TF over GST control).
As to CTTCAC, the binding signal was 1.45 fold enrichment (6-mer frequency, TF over GST control).
As for CTACCT, the binding signal is 1.43 fold enrichment (6-mer frequency, TF over GST control).
The same measure, in the same setting: in the case of ATGAAC it was 1.19 fold enrichment (6-mer frequency, TF over GST control); in that of GATGAT, 1.33 fold enrichment (6-mer frequency, TF over GST control); in that of ATAGTA, 1.15 fold enrichment (6-mer frequency, TF over GST control).
The same measure, in the same setting: in the case of TCATCT it was 1.15 fold enrichment (6-mer frequency, TF over GST control).
Regarding ATACAG, the binding signal was 1.16 fold enrichment (6-mer frequency, TF over GST control).
On the same count and under the same terms, the value for AAAATA was 1.19 fold enrichment (6-mer frequency, TF over GST control); that for AACTAA was 1.33 fold enrichment (6-mer frequency, TF over GST control); that for GCGCTT was 1.24 fold enrichment (6-mer frequency, TF over GST control).
On the same count and under the same terms, in the case of GCCTTA it was 1.21 fold enrichment (6-mer frequency, TF over GST control); in that of AAATGA, 1.3 fold enrichment (6-mer frequency, TF over GST control); in that of TACGCT, 1.34 fold enrichment (6-mer frequency, TF over GST control).
On the same count and under the same terms, in the case of TCCGCT it was 2.31 fold enrichment (6-mer frequency, TF over GST control); in that of CCTCCA, 1.38 fold enrichment (6-mer frequency, TF over GST control); in that of TCCTAG, 1.17 fold enrichment (6-mer frequency, TF over GST control).
With TCTTTA, the binding signal was 1.29 fold enrichment (6-mer frequency, TF over GST control).
On the same count and under the same terms, in the case of ATGTTT it was 1.39 fold enrichment (6-mer frequency, TF over GST control).
Same read-out and setting: in the case of GAACTA it was 1.32 fold enrichment (6-mer frequency, TF over GST control); in that of CTCAAC, 1.24 fold enrichment (6-mer frequency, TF over GST control).

For the next assay, the target named is ELF1 (Homo sapiens, UniProt P32519 1-619). Described as above. To be noted: protein: recombinant; tags: N-terminal GST; dsDNA, one strand shown. Put shortly: as §1
Chain of ELF1 (P32519 whole entry): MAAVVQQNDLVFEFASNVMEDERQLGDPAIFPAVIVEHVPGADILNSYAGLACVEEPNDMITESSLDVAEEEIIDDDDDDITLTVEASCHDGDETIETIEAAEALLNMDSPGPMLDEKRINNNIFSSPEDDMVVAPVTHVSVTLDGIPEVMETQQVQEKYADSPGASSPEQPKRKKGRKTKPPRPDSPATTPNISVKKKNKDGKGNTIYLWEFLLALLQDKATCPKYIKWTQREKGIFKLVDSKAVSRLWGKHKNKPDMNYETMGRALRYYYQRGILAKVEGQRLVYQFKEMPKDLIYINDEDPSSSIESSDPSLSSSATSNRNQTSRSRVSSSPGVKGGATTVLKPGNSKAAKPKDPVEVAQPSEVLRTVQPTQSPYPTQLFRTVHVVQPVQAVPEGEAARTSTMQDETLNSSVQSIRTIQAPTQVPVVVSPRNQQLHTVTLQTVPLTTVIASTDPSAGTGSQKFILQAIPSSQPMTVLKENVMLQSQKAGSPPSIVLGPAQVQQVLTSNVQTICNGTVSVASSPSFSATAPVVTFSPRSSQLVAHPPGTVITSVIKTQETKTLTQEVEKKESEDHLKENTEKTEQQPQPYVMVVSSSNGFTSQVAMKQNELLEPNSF
With TGCTTT, the binding signal is 1.1 fold enrichment (6-mer frequency, TF over GST control).
Same read-out and setting: in the case of CTAGAT it was 1.15 fold enrichment (6-mer frequency, TF over GST control); in that of CTCTAC, 1.59 fold enrichment (6-mer frequency, TF over GST control).
Same read-out and setting: the value for CTTGCT was 1.33 fold enrichment (6-mer frequency, TF over GST control); that for TCGATT was 1.12 fold enrichment (6-mer frequency, TF over GST control).
The same measure, in the same setting: in the case of GAAAAT it was 1.04 fold enrichment (6-mer frequency, TF over GST control).
As to TCCTTG, the binding signal is 1.25 fold enrichment (6-mer frequency, TF over GST control).
In the case of CCTAGC, the binding signal is 1.24 fold enrichment (6-mer frequency, TF over GST control).
The same measure, in the same setting: in the case of AGCTTC it was 1.66 fold enrichment (6-mer frequency, TF over GST control); in that of CGTACT, 1.27 fold enrichment (6-mer frequency, TF over GST control); in that of TCTGGC, 1.14 fold enrichment (6-mer frequency, TF over GST control).
The same measure, in the same setting: the value for TCAAAC was 1.15 fold enrichment (6-mer frequency, TF over GST control); that for TTTCGA was 1.56 fold enrichment (6-mer frequency, TF over GST control).
Still for that read-out and setting: in the case of GTATCT it was 1.18 fold enrichment (6-mer frequency, TF over GST control); in that of TTTCAT, 1.18 fold enrichment (6-mer frequency, TF over GST control).
On to TATGTA, for which the binding signal is 1.29 fold enrichment (6-mer frequency, TF over GST control).
On to CGCCCT, for which the binding signal is 1.43 fold enrichment (6-mer frequency, TF over GST control).
Same read-out and setting: in the case of TTTGAT it was 1.23 fold enrichment (6-mer frequency, TF over GST control); in that of TATGGC, 1.24 fold enrichment (6-mer frequency, TF over GST control).
With TATCAT, the binding signal is 1.15 fold enrichment (6-mer frequency, TF over GST control).
